Test systems include SK-MEL-2 melanoma; EKVX NSCLC; SN12C renal; UO-31 renal; TK-10 renal; ACHN renal; CAKI-1 renal; A498 renal; CCRF-CEM leukemia; MOLT-4 leukemia; SR leukemia; RPMI-8226 leukemia; OVCAR-8 ovarian; OVCAR-5 ovarian; OVCAR-4 ovarian; SK-OV-3 ovarian; IGROV1 ovarian; OVCAR-3 ovarian; HS 578T breast; NCI/ADR-RES ovarian.
What all share (assay): NCI-60 one-dose screen, 48 h (100 = growth as untreated, 0 = no growth, -100 = all killed)
Holding throughout (conditions): 10 µM unless noted

The structures appear in SMILES notation. This is part of a sample that, as a whole, favours compounds with a hit. Of some 83,000 tested, about 20% had one in any assay.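 Values shown are percent growth following 48 h exposure of cells in 96-well plates to a single concentration of compound; below 10 was considered active.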 Values without a mark were called inactive. Calls of active or inactive are those of the source.

On to `FC(F)(F)c1ccc(-c2cn3nc(-c4c[nH]c5ccc(Br)cc45)sc3n2)cc1`, for which the growth is 97.8% in the assay on SK-MEL-2 melanoma; 68.9% in the assay on EKVX NSCLC; 93.9% in the assay on SN12C renal; 68.8% in the assay with UO-31 renal; 112% in the assay with TK-10 renal; 88.6% with ACHN renal. Moreover, the growth in the assay on CAKI-1 renal is 61.4%; with A498 renal, 113%; with CCRF-CEM leukemia, 95%; in the assay on MOLT-4 leukemia it was 87.6%; in the assay with SR leukemia it was 85.9%; with RPMI-8226 leukemia it was 107%. Besides, the growth in the assay with OVCAR-8 ovarian is 105%; with OVCAR-5 ovarian, 95.5%; with OVCAR-4 ovarian, 102%; in the assay on SK-OV-3 ovarian it was 92.7%; in the assay with IGROV1 ovarian, 73.2%; in the assay on OVCAR-3 ovarian, 107%. Moreover, the growth with HS 578T breast is 89.1%; in the assay with NCI/ADR-RES ovarian, 96%.

In the case of `O=C1/C(=C/C(Cl)=C/c2ccccc2)SC(=S)N1CCc1ccc(O)cc1`, the growth with SK-MEL-2 melanoma was 12.8%; with EKVX NSCLC, 11%; with SN12C renal, 6.85% (active); in the assay on UO-31 renal, -84.5% (active); with TK-10 renal it was 16.8%; with ACHN renal, -73.4% (active). For the same molecule, the growth in the assay on CAKI-1 renal was -15.7% (active); with A498 renal, -0.593% (active); with CCRF-CEM leukemia it was 9.68% (active); in the assay with MOLT-4 leukemia, 9.33% (active); with SR leukemia it was 13.3%; in the assay on RPMI-8226 leukemia, 2.88% (active). Further, the growth with OVCAR-8 ovarian is 16.7%; in the assay on OVCAR-5 ovarian it was -20.3% (active); in the assay on OVCAR-4 ovarian, 30.7%; in the assay with SK-OV-3 ovarian, 34.8%; in the assay with IGROV1 ovarian, -36.6% (active); in the assay on OVCAR-3 ovarian, -7.98% (active). Also, the growth is 37.5% with HS 578T breast and 9.23% (active) in the assay on NCI/ADR-RES ovarian.

Consider `NC1=C(Cl)C(=O)c2ccc(S(N)(=O)=O)cc2C1=O`, for which the growth in the assay with SK-MEL-2 melanoma is -73.6% (active); in the assay on EKVX NSCLC, -77.6% (active); in the assay on SN12C renal, -67.5% (active); with UO-31 renal, -95.9% (active); in the assay on TK-10 renal, -16.5% (active); in the assay on ACHN renal, -95.6% (active). Besides, the growth was -63.8% (active) in the assay on CAKI-1 renal; -99.5% (active) in the assay on A498 renal; 20.1% with CCRF-CEM leukemia; 11.8% with MOLT-4 leukemia; 2.63% (active) in the assay on SR leukemia; -0.705% (active) with RPMI-8226 leukemia. Also, the growth was -53.9% (active) with OVCAR-8 ovarian; -87.7% (active) with OVCAR-5 ovarian; -100% (active) with OVCAR-4 ovarian; -45.3% (active) with SK-OV-3 ovarian; -85.5% (active) in the assay with IGROV1 ovarian; -95.5% (active) with OVCAR-3 ovarian. For the same molecule, the values for the growth in the assay with HS 578T breast and in the assay with NCI/ADR-RES ovarian were -21% (active) and -30.7% (active), respectively.

Take `COc1cc2c(cc1-c1c(C)noc1C)ncc1nc(C3CCC(F)(F)CC3)n([C@H](C)COC(F)F)c12`: the growth in the assay on SK-MEL-2 melanoma is 65.7%; in the assay on EKVX NSCLC it was 48.1%; in the assay on SN12C renal, 51%; with UO-31 renal, 25.3%; in the assay with TK-10 renal, 27.1%; in the assay on ACHN renal, 37.5%. The growth was 35.4% in the assay with CAKI-1 renal; -22.8% (active) with A498 renal; 50.3% in the assay with CCRF-CEM leukemia; 48.9% in the assay with MOLT-4 leukemia; 22.7% in the assay with SR leukemia; 18.5% in the assay on RPMI-8226 leukemia. In addition, the growth in the assay on OVCAR-8 ovarian is 44.3%; in the assay on OVCAR-5 ovarian, 82.5%; in the assay with OVCAR-4 ovarian it was 48.1%; in the assay on SK-OV-3 ovarian it was 10.5%; with IGROV1 ovarian, 40.6%; in the assay with OVCAR-3 ovarian, 39.6%. Moreover, the values for the growth in the assay with HS 578T breast and in the assay on NCI/ADR-RES ovarian were 13.9% and 40.1%, respectively.

In the case of `O=C1/C(=C/c2ccc3c(c2)OCO3)SC(=S)N1CCc1ccc(O)cc1`, the growth with SK-MEL-2 melanoma is 100%; in the assay with EKVX NSCLC, 98.8%; in the assay on SN12C renal it was 92.1%; in the assay with UO-31 renal it was 58.8%; with TK-10 renal, 81.3%; in the assay with ACHN renal, 97.2%. Besides, the growth in the assay with CAKI-1 renal was 81%; in the assay on A498 renal, 111%; in the assay on CCRF-CEM leukemia, 56.7%; in the assay on MOLT-4 leukemia it was 87.3%; with SR leukemia, 101%; in the assay with RPMI-8226 leukemia it was 89.8%. The growth in the assay on OVCAR-8 ovarian is 101%; in the assay with OVCAR-5 ovarian, 111%; in the assay with OVCAR-4 ovarian it was 82.9%; in the assay on SK-OV-3 ovarian, 104%; in the assay on IGROV1 ovarian, 75.9%; in the assay on OVCAR-3 ovarian, 101%. Also, the figures for the growth in the assay with HS 578T breast and in the assay on NCI/ADR-RES ovarian were 96.7% and 97.4%, respectively.

`O=C1c2ccccc2C(=O)c2c(N=Nc3[nH]c(=S)[nH]c3O)cccc21`: the growth with SK-MEL-2 melanoma is 24.4%; in the assay on EKVX NSCLC, 41.6%; in the assay on SN12C renal, 35.3%; with UO-31 renal, 26.9%; in the assay with TK-10 renal, 54.1%; in the assay with ACHN renal it was 41.4%. The growth in the assay with CAKI-1 renal is 20.6%; with A498 renal, -6.1% (active); with CCRF-CEM leukemia it was 14.1%; in the assay with MOLT-4 leukemia, 16%; in the assay with SR leukemia, 24.5%; in the assay on RPMI-8226 leukemia, -2.62% (active). Also, the growth in the assay with OVCAR-8 ovarian is 30.3%; with OVCAR-5 ovarian, 49.8%; with OVCAR-4 ovarian, 58.9%; in the assay with SK-OV-3 ovarian, 30.6%; with IGROV1 ovarian it was 27%; with OVCAR-3 ovarian, 1.75% (active). In addition, the growth in the assay on HS 578T breast is 5.86% (active); in the assay with NCI/ADR-RES ovarian, 50%.

Take `COc1ccccc1NS(=O)(=O)c1ccc2oc(SC(C)C)nc2c1`: the growth was 66.4% in the assay with SK-MEL-2 melanoma; 55.9% in the assay with EKVX NSCLC; 89.3% with SN12C renal; 73.5% in the assay with UO-31 renal; 102% in the assay on TK-10 renal; 151% with ACHN renal. The growth in the assay with CAKI-1 renal was 71.2%; with A498 renal, 91.4%; in the assay with CCRF-CEM leukemia, 65%; with MOLT-4 leukemia it was 69.6%; in the assay on SR leukemia, 54.9%; in the assay with RPMI-8226 leukemia it was 52.2%. Moreover, the growth in the assay with OVCAR-8 ovarian was 83.1%; in the assay on OVCAR-5 ovarian it was 82.1%; in the assay with OVCAR-4 ovarian, 53%; with SK-OV-3 ovarian, 114%; in the assay with IGROV1 ovarian, 92.1%; with OVCAR-3 ovarian it was 85.7%. Further, the growth with HS 578T breast is 95.4%; in the assay with NCI/ADR-RES ovarian it was 43.8%.
